# Test results as given in PubChem BioAssay AID1346378 (National Center for Advancing Translational Sciences (NCATS), 2018).
# The whole screen tested about 420,000 compounds, of which about 540 (0.13%) were called active. The list comes from a sample in which actives are over-represented; it also holds similar structures and randomly drawn compounds. Unmarked numbers belong to inactive results. Rule as the data show it: active = activity change below about -50%; inconclusive = mostly about -30% to -49%; inactive = weaker than that.
# Biological target: Phosphatidylinositol 4-kinase type 2-alpha (Homo sapiens) (UniProt Q9BTU6)
# Sequence (Q9BTU6 whole entry, looked up): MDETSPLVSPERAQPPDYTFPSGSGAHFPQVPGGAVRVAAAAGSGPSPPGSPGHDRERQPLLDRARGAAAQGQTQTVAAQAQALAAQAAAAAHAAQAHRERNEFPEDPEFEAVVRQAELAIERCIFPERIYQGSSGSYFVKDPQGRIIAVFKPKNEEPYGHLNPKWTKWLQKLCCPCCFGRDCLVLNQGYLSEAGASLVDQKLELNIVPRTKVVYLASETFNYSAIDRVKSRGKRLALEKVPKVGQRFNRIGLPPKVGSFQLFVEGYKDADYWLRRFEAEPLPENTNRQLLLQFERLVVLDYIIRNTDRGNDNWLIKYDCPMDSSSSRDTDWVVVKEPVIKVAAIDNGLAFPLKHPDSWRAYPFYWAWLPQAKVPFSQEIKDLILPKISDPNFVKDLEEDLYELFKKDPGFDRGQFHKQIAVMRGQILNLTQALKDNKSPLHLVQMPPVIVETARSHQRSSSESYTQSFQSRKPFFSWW
# Test: qHTS for small molecular inhibitors of PI4K2A;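 also: -100% = wells without enzyme as full effect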
# Settings: purified PI4K2A, ADP-Glo luminescence, 1 h; at 76.9 µM, hits give low values
# Source text: The phosphatidylinositol 4-phosphate (PI4P) is emerging as a key regulator of lipid transfer in ER-membrane contact sites. The four different phosphatidylinositol 4-kinase (PI4K) enzymes generate PI4P in different membrane compartments supporting distinct cellular processes many of which are crucial for the maintenance of cellular integrity but also hijacked by intracellular pathogens. The goal of this screening project is to search for small molecular inhibitors of PI4K2A based on a high throughput screening strategy.The ADP-Glo assay was used as a starting point to develop a miniaturized version for HTS applications. To implement the HTS screen, the PI4K ADP-Glotrade mark Kinase assay (Promega, V9102) was miniaturized for the 1536-well format used at NCGC.
# For the robotic screening, the ADP-Glo assay using the ADP-Glotrade mark Kinase Assay kit from Promega was miniaturized and optimized on 1536-well white solid bottom plates (Greiner Bio-one). The substrate, 1.2 mM PI, prepared in the assay buffer (40mM Tris pH7.5, 20mM MgCl2, 1mM EGTA, 0.4% Triton X-100, 0.5mM DTT, 0.5mg/ml BSA) and PI4K2A enzyme, diluted also in the assay buffer to 4ug/mL, were dispensed onto the plates in equal volumes (1microl/well), pinned with 23 nL/well tested compounds or control followed by dispensation of 1microl/well 300microM ATP. The plates were incubated for one hour. Then, 2 µL/well of ADP-Glo reagent was added and incubated for 40 minutes. Next, 4microL/well of Kinase Detection Buffer was added to the plates and incubated for additional 40 minutes. All incubation steps were performed at ambient temperature. The resulting luminescence signal was measured on Viewlux plate reader (PerkinElmer). Adenosine, a partial non-specific inhibitor, was used as a positive control at 100microM final concentration to assess the assay's quality and plate-to-plate reproducibility. We also used "no enzyme" control to gauge the assay's maximal potential inhibition (IC100).
row,Structure (SMILES),"activity change, negative = inhibition"
1,CCCCN(C)CCCNC(=O)CN1N=C(c2ccc(OC)cc2)CCC1=O,-1.59%
2,CCCc1c2oc(C(=O)O)cc(=O)c2cc2c(=O)cc(C(=O)O)n(CC)c12,0.586%
3,CCOC(=O)c1c(C)[nH]c(C)c1S(=O)(=O)N1CCC(C(=O)Nc2ccc(C)c(Cl)c2)CC1,0.586%
4,Cn1c(=O)c2c(-c3ccccc3Br)n(Cc3ccccc3)cc2n(C)c1=O,-1.93%
5,COc1ccccc1CNC(=O)CCn1c(=O)c2ccccc2n(CC(=O)Nc2ccc(Br)cc2F)c1=O,2.55%
6,CCc1ccc(NC(=O)CCS(=O)(=O)c2cc3c(cc2Cl)NC(=O)CO3)cc1,0.699%
7,Cc1ccc(CCNC(=O)c2ccc3c(c2)N(Cc2cc(C)ccc2C)C(=O)c2ccccc2S3=O)cc1 (stereo not given),3.89%
8,CCOC(=O)c1cc2c(=O)n3ccccc3nc2n(Cc2ccco2)c1=NC(=O)c1ccc(F)cc1,-8.37%
9,CCN1CCN(C(=O)N[C@@H](C(=O)N[C@@H]2C(=O)N3[C@@H]2SC(C)(C)[C@H]3C(=O)O)c2ccccc2)C(=O)C1=O,2.58%
10,C[C@@H]1CCC[C@H](C)N1CCCC(O)(c1ccccc1)c1ccccn1 (stereo not given in full),-1.64%
11,COc1ccc(OC)c(NC(=O)C2CCCN(S(=O)(=O)c3ccc4c(c3)CCCC(=O)N4)C2)c1 (stereo not given),-2.64%
12,CCCn1ccc2c(OCC(=O)NCc3ccc(F)cc3)cccc2c1=O,1.12%
13,COc1cccc(C(=O)c2cc3ccc(O)cc3oc2=O)c1,-61.7% (active)
14,Cc1cc(NS(=O)(=O)c2ccc3oc(=O)c4ncn(C)c4c3c2)ccc1Br,3.97%
15,COc1ccc(CNC(=O)c2cc3cccc(OC)c3oc2=O)cc1,3.69%
16,CCCc1nn2c(=O)cc(COC(=O)c3ccc(NC(=O)C(C)Oc4ccccc4)cc3)nc2s1 (stereo not given),-2.75%
17,O=C(Nc1c(C(=O)N2CCN(c3ccc(F)cc3)CC2)oc2ccccc12)c1ccco1,-1.83%
18,CSc1ccccc1N1CCN(CCCCCC(=O)NC2CCCc3ccccc32)CC1 (stereo not given),3.17%
19,O=C(NCc1ccc(F)cc1)c1ccc(Cn2c(SCc3ccc(F)cc3)nc3cccnc32)cc1,-1.71%
20,CCC(=O)Nc1ccc2nc(SCC(=O)N3CCc4ccccc43)sc2c1,-5.07%
21,Cc1cc(C)cc(-n2ccnc2SCC(=O)Nc2nc3ccccc3s2)c1,-3.54%
22,COc1cc(C(=O)N2CCN(c3ccc(Nc4ccc(C)cc4)nn3)CC2)cc(OC)c1OC,1.58%

row,Structure (SMILES),"activity change, negative = inhibition"
1,CCN1CCN(CCCNC(=O)c2ccc3c(c2)sc2nc(-c4ccc(OC)cc4)cn23)CC1,-72.4% (active)
2,Cc1nn2c(=O)cc(COC(=O)c3cccc(NC(=O)COc4ccccc4Cl)c3)nc2s1,3.91%
3,CCOc1ccc(N/C=C/C(=O)c2ccccc2)cc1,-50.8% (active)
4,O=c1cc(-c2ccccc2)[nH]c2nc(Cl)ccc12,3.68%
5,CCCCNC(=O)c1ccc2c(c1)NC(=O)C(C(C)C)N2 (stereo not given),-1.85%
6,COc1ccc(Cl)cc1NC(=O)CSc1nc(=O)[nH]c2c1CCCC2,3.81%
7,CCc1ccccc1NC(=O)c1ccc(F)c(S(=O)(=O)NC2CCCCCC2)c1,3.89%
8,COc1ccc(C(=O)NCC(c2ccc(N(C)C)cc2)N2CCc3ccccc32)c(OC)c1 (stereo not given),0.413%
9,CCOc1ccc(NC(=O)Cn2c(=O)n(CCCC(=O)NCc3ccc4c(c3)OCO4)c(=O)c3ccccc32)cc1,-1.29%
10,COc1cccc(/C=N/NC(=O)C(=O)N2CCCC2)c1,-2.13%
11,CO[C@H]1C=CO[C@@]2(C)Oc3c(C)c(O)c4c(O)c(c(/C=N/N5CCN(C)CC5)c(O)c4c3C2=O)NC(=O)/C(C)=C\C=C[C@H](C)[C@H](O)[C@@H](C)[C@@H](O)[C@@H](C)[C@H](OC(C)=O)[C@@H]1C,-8.76%
12,Cc1n[nH]c(=O)nc1N/N=C/c1cccs1,-51.8% (active)
13,CC(C)c1ccc(C2CC(=O)N3CN(C4CCCCC4)CSC3=C2C#N)cc1 (stereo not given),-15.6%
14,O=C(CSc1nnc(-c2ccccc2F)o1)Nc1cccc(C(F)(F)F)c1,2.53%
15,CCOC(=O)c1cccc(NS(=O)(=O)c2cc(-c3cnc(C)o3)ccc2OC)c1,-9.3%
16,C=CC(=O)Nc1ccc(Nc2ccnc(Nc3ccc(N4CCN(C)CC4)cc3)n2)cc1,-9.48%
17,CCOC(=O)c1ccc(NC(=O)Cn2cc(S(=O)(=O)Cc3ccccc3F)c3ccccc32)cc1,-0.867%
18,NNC(=O)c1cnn(-c2ccccc2)c1C(F)(F)F,3.06%
19,Cc1ccc(C(=O)NCCSc2c(C)[nH]c3ccccc23)cc1C,-0.18%
20,CN1CC[C@H](c2c(O)cc(O)c3c(=O)cc(-c4ccccc4Cl)oc23)[C@H](O)C1,-3.75%
21,Cc1ccc(-c2cn3c(n2)sc2cc(C(=O)NCCCc4ccccc4)ccc23)cc1,-1.39%
22,CS(=O)(=O)N1CCc2cc(C(=O)Nc3ccccc3)ccc21,-7.3%

row,Structure (SMILES),"activity change, negative = inhibition"
1,CCCOC(=O)c1c(NC(=O)c2cc3nc(-c4ccc(OC)cc4)cc(C(F)(F)F)n3n2)sc2c1CCCC2,-1.38%
2,CN(C)c1cccc(C(=O)Nc2nc3ccc(S(=O)(=O)NC(C)(C)C)cc3s2)c1,0.225%
3,N#Cc1c(N2CCCCC2)nc(N)c2c(N)nc(SCC(=O)O)cc12,-59.8% (active)
4,Nc1c(C(=O)O)cnn1-c1ccccc1,-60.3% (active)
5,CCc1ccc2ncc3c(-c4ccc(C)cc4)nn(CC(=O)NCc4ccccc4)c3c2c1,8.2%
6,COC(=O)c1cc(Cl)c(NC(C)=O)cc1OC,-2.22%
7,CC(C)(C)c1ccc(C(=O)NCC(c2ccc(Cl)cc2)N2CCOCC2)cc1 (stereo not given),1.67%
8,Cc1cccc(-c2nnc(SCC(=O)N3CCCc4ccccc43)o2)c1,1.17%
9,CCC(C)Cn1c(O)cc2nn(-c3nc4ccccc4s3)c(=O)c-2c1C (stereo not given),-52% (active)
10,Cc1ccc(-n2ncc3c(N4CCC(C(N)=O)CC4)ncnc32)cc1,-0.0422%
11,CC(C)(C)OC(=O)N1CCC(c2c(C(=O)Nc3ccc4c(c3)OCO4)cnn2-c2ccccc2)CC1,-3.37%
12,O=C(Nc1ccccc1)c1ccc2c(c1)OCCCO2,-52.6% (active)
13,COC(=O)CN1C(=O)CSc2ccc(S(=O)(=O)Nc3cc(C)ccc3C)cc21,-1.14%
14,COc1cccc(C(=O)NC(=O)Nc2ccc(-c3cc(C(F)(F)F)nn3-c3ccccc3)cc2)c1,-3.82%
15,Nc1ccc2c3c(cccc13)C(=O)NC2=O,-1.25%
16,CN(C)c1cc2c(Nc3ccc4c(cnn4Cc4ccccc4)c3)ncnc2cn1,-9.09%
17,COc1ccc(-c2nc3ccccc3o2)cc1NC(=O)c1cc([N+](=O)[O-])ccc1N1CCOCC1,-1.07%
18,COc1cc(C(=O)Nc2ccc(-n3c(C)nc4ccccc4c3=O)cc2)cc(OC)c1OC,6.04%
19,CCc1ccc(NC(=O)c2cnc3c(-c4ccccc4)c(C)nn3c2C)cc1,0.0021%
20,CCOCCn1ccc2c(OCC(=O)NCc3ccc(C)cc3)cccc2c1=O,-5.41%
21,CCNC(=O)c1cnn(-c2ccccc2)c1-c1ccccc1,2.38%
22,O=C(O)/C(=C/c1c(C(=O)O)[nH]c2cc(Cl)cc(Cl)c12)c1ccccc1,-3.01%

row,Structure (SMILES),"activity change, negative = inhibition"
1,O=C(NC1CC(=O)N(c2ccccc2)C1)c1ccco1 (stereo not given),-1.35%
2,Cc1[nH][nH]c(=O)c1C(c1ccc2c(c1)OCO2)c1c(C)[nH][nH]c1=O,-66.9% (active)
3,O=C(C1CC1)N1CCc2cc(Br)cc(S(=O)(=O)N3CCN(c4ccccc4F)CC3)c21,-2.46%
4,Oc1ccc(Cn2cc[nH]c2=S)cc1,2.19%
5,Cc1ccc(C(=O)Nc2ccccc2F)cc1S(=O)(=O)N1CCOCC1,-6.24%
6,Cc1ccc(Cc2c(-c3ccco3)nc3ccc(Cl)cn23)cc1,-30%
7,O=C(OCc1ccccc1)c1ccc(O)cc1,-0.636%
8,O=C(O)c1ccc(-n2cccc2)cc1O,1.97%
9,COC(=O)c1ccc(OC)c(Cn2c(=O)n(Cc3ccccc3)c(=O)c3c2c2cc(OC)ccc2n3C)c1,4.84%
10,CC(C)CNc1ncnc2c1nnn2C,1.45%
11,O=C(Oc1ccc(-c2nc(-c3ccccn3)no2)cc1)c1ccccc1,-59.2% (active)
12,COc1cc(OC)c(OC)cc1/C=C/c1nc2cc3ccccc3cc2c(=O)n1-c1ccc(F)c(Cl)c1,1.51%
13,CCCC(=O)Nc1cc(C(=O)NCc2ccc(OC)cc2)ccc1S(=O)(=O)c1ccc(Cl)cc1,1.05%
14,CC(=O)/C(C)=N/O,-0.649%
15,Cc1nnc(C(=O)NC(C)(C)c2nc(C(=O)NCc3ccc(F)cc3)c(O)c(=O)n2C)o1,-1.36%
16,CCOc1ccc(NC(=O)Cn2c(C)ccc(C#N)c2=O)cc1,1.57%
17,N#CCCN(C(=O)COC(=O)c1ccc2c(c1)OCCO2)c1ccccc1,3.66%
18,CC(C)Sc1oc(-c2cccs2)nc1S(=O)(=O)c1ccc(Cl)cc1,2.5%
19,O=C(OC1CCOC1=O)c1ccc(-c2nc3ccccc3s2)s1 (stereo not given),-52.4% (active)
